For part of these data: Entries with a potency or affinity are not part of this list.
Assays:
Parameters in all cases: scale not given: direction of the effect not stated beside the values
[1] = molecular target: Protein translocase subunit SecA (Escherichia coli (strain K12)) (UniProt P10408); assay: Assay to Identify E. coli SecA ATPase Inhibitors; assay type: functional; settings: 30 µM
[2] = molecular target: T1, Ubiquitin-activating enzyme e1, putative (Leishmania donovani (strain BPK282A1)) (UniProt E9BSI1); assay: Leishmania donovani Ubiquitin Activating Enzyme (LdE1); assay type: functional; settings: 30 µM
T1 sequence (whole entry): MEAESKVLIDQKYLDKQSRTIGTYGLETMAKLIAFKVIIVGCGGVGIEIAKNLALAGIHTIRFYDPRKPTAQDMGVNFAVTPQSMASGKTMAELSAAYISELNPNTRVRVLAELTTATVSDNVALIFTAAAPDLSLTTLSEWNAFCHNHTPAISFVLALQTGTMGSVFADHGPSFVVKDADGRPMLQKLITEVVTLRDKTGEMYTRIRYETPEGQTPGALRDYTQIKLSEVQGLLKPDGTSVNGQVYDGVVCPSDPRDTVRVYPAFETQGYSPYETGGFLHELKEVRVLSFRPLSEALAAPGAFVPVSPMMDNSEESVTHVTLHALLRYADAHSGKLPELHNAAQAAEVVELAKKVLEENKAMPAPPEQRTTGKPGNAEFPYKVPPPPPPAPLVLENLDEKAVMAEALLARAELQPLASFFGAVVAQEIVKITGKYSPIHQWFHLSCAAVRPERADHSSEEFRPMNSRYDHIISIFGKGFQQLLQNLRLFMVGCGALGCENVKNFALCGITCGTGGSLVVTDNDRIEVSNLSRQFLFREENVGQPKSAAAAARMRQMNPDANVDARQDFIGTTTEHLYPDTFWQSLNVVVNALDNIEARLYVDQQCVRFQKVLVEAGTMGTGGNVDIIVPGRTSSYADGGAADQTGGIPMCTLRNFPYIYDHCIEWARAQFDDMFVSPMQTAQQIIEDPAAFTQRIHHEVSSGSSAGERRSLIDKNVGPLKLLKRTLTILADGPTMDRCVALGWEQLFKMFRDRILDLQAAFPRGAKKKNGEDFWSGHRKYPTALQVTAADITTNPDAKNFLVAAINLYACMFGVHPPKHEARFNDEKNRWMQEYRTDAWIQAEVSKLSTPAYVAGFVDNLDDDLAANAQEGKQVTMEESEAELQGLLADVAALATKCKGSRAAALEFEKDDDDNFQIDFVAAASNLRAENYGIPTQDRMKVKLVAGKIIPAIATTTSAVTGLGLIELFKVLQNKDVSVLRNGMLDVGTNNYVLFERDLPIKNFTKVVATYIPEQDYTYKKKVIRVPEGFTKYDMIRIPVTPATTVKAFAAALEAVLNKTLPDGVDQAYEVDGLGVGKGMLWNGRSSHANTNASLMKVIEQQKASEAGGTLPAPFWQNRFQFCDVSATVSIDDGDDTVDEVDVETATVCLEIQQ

[3] = molecular target: Sialic acid-binding Ig-like lectin 9 (Homo sapiens) (UniProt Q9Y336); assay: Hs-Siglec9 ALPHAscreen SOP 20170721; settings: 10 µM
[4] = tested on: Trypanosoma cruzi; assay: Trypanosoma cruzi phosphomannomutase and mannose-1-phosphate guanylyltransferase assay; assay type: functional; settings: 10 µM
[5] = molecular target: T2, Arginase-2, mitochondrial (Homo sapiens) (UniProt P78540); assay: in vitro enzyme assay to detect the production of urea directly proportional to the activity of Arginase II; assay type: functional; settings: 33.3 µM; also: in the data most compounds retested in dose-response had high values
T2 sequence (whole entry): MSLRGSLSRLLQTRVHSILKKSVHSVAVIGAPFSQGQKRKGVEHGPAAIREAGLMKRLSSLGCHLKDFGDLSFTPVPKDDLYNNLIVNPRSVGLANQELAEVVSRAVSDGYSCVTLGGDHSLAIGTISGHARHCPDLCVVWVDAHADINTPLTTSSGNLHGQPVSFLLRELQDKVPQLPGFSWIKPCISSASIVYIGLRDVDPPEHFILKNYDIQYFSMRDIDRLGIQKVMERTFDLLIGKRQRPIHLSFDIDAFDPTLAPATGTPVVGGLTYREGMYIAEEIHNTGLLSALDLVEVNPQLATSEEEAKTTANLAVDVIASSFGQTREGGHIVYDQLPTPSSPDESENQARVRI

[6] = molecular target: T3, Proteasome subunit beta (Trypanosoma cruzi) (UniProt O96673); assay: Trypanosoma cruzi proteasome chymotrypsin-like activity (TcProtChymo) assay.; also: in the data most compounds retested in dose-response had high values; assay type: functional; settings: 9.37 µM
T3 sequence (whole entry): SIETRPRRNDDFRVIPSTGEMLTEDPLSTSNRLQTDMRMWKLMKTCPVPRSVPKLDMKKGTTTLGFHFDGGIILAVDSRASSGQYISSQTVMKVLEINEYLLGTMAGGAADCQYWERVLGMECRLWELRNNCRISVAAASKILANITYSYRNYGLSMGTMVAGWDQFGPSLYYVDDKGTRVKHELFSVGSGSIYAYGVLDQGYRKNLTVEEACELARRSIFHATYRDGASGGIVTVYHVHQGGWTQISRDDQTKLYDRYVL

[7] = species on record: Homo sapiens; assay: To identify inhibition of the IFN signalling (Jak-Stat) pathway via expression of an eGFP reporter gene under the control of an IFN-stimulated response element (ISRE) containing MxA promoter.; assay type: functional; settings: 30 µM
[8] = molecular target: T4, Tyrosyl-tRNA synthetase, putative (Trypanosoma cruzi (strain CL Brener)) (UniProt Q4DSP6); assay: Trypanosoma cruzi tyrosyl tRNA synthetase (TcYRS) _High Tyrosine SOP; assay type: functional; settings: 30 µM; also: in the data most compounds retested in dose-response had high values
T4 sequence (whole entry): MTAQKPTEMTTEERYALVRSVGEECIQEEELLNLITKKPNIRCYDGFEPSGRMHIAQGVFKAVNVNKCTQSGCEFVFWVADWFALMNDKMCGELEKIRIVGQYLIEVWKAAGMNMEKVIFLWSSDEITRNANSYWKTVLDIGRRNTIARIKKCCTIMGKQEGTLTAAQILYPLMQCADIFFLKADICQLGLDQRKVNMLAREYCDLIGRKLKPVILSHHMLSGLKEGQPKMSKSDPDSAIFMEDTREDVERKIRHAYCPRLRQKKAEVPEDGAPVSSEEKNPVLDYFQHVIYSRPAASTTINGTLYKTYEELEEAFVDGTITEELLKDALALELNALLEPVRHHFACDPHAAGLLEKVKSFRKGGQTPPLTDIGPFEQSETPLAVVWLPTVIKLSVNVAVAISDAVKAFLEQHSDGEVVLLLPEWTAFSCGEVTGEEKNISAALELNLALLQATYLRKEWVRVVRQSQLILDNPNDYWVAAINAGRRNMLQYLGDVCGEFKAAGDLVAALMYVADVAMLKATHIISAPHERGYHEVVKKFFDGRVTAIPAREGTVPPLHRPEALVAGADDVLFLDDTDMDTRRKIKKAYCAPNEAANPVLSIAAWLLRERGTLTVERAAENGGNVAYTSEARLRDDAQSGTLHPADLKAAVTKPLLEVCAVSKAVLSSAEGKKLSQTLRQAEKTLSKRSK

[9] = molecular target: T4, Tyrosyl-tRNA synthetase, putative (Trypanosoma cruzi (strain CL Brener)); assay: Trypanosoma cruzi tyrosyl tRNA synthetase (TcYRS) SOP; assay type: functional; settings: 30 µM
[10] = molecular target: Chromo domain-containing protein 1 (Saccharomyces cerevisiae (strain ATCC 204508 / S288c) (Baker's yeast)) (UniProt P32657); assay: ScCHD-1 Enzyme Inhibition Assay; assay type: functional; settings: 30 µM; also: in the data most compounds retested in dose-response had high values
[11] = molecular target: AMP-activated protein kinase, AMPK (Homo sapiens) (UniProt P54646+O43741+P54619+Q9UGJ0+Q9Y478+Q13131+Q9UGI9); assay: AMP-dependent Kinase enzyme assay. An in vitro enzyme assay that detects ADP turnover that is directly proportional to AMPK activity. This uses naive AMPK that is activated during the assay with MK-8722; assay type: functional; settings: 30 µM

Sequence of Chromo domain-containing protein 1 (Saccharomyces cerevisiae (strain ATCC 204508 / S288c) (Baker's yeast)) (P32657 whole entry, the tested form may be a part): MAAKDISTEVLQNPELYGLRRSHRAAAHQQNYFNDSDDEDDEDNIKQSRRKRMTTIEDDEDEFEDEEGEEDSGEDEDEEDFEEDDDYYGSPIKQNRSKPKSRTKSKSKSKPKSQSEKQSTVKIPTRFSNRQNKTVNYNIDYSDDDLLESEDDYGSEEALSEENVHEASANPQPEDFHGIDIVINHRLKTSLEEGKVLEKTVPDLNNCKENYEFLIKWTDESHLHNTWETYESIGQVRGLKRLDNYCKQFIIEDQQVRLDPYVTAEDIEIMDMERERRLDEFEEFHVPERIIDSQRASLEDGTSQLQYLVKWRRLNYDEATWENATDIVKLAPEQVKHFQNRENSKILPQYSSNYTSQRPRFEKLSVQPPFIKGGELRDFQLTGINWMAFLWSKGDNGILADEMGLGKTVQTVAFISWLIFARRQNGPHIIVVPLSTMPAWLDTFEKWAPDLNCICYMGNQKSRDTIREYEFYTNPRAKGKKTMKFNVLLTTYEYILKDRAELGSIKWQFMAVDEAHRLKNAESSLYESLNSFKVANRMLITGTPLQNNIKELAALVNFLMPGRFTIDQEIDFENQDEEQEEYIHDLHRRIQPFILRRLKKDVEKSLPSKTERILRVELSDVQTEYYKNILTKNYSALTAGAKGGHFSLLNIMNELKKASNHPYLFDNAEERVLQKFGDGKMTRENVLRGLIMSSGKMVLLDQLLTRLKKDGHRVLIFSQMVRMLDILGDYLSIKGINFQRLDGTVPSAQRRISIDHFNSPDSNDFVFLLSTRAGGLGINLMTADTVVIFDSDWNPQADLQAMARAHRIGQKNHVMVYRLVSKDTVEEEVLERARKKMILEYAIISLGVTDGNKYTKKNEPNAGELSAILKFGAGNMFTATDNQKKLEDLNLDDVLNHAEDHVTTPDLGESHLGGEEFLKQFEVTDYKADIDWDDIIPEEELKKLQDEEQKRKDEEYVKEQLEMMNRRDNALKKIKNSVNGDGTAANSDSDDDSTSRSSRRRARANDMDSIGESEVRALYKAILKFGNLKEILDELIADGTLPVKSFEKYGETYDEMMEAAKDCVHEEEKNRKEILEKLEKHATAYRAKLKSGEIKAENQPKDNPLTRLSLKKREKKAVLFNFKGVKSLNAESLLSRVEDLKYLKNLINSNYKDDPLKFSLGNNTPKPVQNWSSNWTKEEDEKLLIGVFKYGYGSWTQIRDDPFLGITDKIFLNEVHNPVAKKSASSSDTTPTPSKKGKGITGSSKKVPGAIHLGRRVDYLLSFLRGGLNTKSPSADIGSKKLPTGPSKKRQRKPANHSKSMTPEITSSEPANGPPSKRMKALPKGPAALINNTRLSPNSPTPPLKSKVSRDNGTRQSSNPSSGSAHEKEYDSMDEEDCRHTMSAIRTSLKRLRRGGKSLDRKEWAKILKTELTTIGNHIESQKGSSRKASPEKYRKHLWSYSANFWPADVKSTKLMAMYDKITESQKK
Sequence of Protein translocase subunit SecA (Escherichia coli (strain K12)) (P10408 whole entry): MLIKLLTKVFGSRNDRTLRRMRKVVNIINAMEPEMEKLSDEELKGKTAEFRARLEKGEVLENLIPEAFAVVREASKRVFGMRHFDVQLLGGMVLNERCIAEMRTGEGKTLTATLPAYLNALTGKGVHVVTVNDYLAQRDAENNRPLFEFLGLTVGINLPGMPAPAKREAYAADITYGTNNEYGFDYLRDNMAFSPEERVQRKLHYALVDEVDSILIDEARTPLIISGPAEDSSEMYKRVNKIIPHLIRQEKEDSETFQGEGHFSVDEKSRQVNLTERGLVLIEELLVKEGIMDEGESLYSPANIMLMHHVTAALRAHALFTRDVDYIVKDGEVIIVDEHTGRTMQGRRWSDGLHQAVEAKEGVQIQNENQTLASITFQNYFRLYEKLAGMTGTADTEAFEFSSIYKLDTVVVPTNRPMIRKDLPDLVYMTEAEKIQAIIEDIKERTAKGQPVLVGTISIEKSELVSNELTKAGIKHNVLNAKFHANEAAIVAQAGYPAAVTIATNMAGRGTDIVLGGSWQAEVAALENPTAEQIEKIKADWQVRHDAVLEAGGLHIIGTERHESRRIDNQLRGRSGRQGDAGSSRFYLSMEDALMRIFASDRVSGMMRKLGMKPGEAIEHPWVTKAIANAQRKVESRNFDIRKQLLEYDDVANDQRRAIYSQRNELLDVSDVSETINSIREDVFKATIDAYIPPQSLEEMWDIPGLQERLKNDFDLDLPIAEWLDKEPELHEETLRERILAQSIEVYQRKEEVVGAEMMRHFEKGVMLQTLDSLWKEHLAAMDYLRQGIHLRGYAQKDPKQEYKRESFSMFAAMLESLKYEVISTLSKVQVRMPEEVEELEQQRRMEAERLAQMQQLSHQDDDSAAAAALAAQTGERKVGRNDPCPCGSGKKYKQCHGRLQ
Sequence of Sialic acid-binding Ig-like lectin 9 (Homo sapiens) (Q9Y336 whole entry): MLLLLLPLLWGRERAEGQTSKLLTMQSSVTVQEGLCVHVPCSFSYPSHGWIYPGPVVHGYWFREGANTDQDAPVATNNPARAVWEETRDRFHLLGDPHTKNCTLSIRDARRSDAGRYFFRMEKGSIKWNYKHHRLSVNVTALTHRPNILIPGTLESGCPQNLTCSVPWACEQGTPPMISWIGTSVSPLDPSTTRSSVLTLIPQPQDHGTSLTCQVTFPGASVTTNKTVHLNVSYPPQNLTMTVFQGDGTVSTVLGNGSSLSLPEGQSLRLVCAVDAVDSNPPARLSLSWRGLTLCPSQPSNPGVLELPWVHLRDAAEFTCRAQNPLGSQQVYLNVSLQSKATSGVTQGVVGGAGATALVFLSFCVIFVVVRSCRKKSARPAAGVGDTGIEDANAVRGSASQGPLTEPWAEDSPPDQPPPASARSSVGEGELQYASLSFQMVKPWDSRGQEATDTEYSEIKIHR

Compound | Percent Effect [1] [%] | Percent Effect [2] [%] | Percent Effect [3] [%] | Percent Effect [4] [%] | Percent Effect [5] [%] | Percent Effect [6] [%] | Percent Effect [7] [%] | Percent Effect [8] [%] | Percent Effect [9] [%] | Percent Effect [10] [%] | Percent Effect [11] [%]
COCCc1noc(CN2CCOC(Cn3nc(C)cc3C)C2)n1 (configuration not stated) | -2.32 | 10.4 | 14.5 | 6.72 | 8.4 | -7.89 | 7.1 | 4.9 | 18.8 | -6.59 | 
Cc1nccc(CN2CC[C@H](Oc3cccc(F)c3)[C@@](C)(O)C2)n1 | -2.64 | 14.7 | 6.31 | -0.197 | 3.1 | 0.657 | 2.7 | 7.41 | 15 | -17.3 | 
CN(Cc1noc(C2CC2)n1)C1CCN(Cc2ccncc2)C1 (configuration not stated) | -0.687 | 20.5 | -22.8 | 6.1 | 7.38 | 14.4 | 12 | 1.44 | 22.9 | -9.5 | 
COc1ccc(C)cc1CN(C)CC(N)=O |  |  |  |  |  |  |  |  |  |  | -2.2
CC(=O)NCCC(=O)NCc1cccnc1-n1cnc2ccccc21 | 0.292 | 0 | 2.93 | 6.69 | 12.2 | 1.71 | -5.79 | -0.532 | 2.44 | 98.3 | 
c1ccc2oc(C3CCN(Cc4ncon4)CC3)nc2c1 |  |  |  |  |  |  |  |  |  |  | -10.5
COCCN1CCN(Cc2cccc(OCC(N)=O)c2)CC1C (configuration not stated) | -6.03 | 0 | -0.422 | -3.81 | -0.887 | -0.255 | 7.49 | 2.63 | 0 | -4.22 | 
Cn1cc(N2CCN(c3ccc(C#N)c(Cl)c3)CC2=O)cn1 |  |  |  |  |  |  |  |  |  |  | -3.11
CSc1ccc(C(=O)C2CCCN(C(=O)CCn3cncn3)C2)cc1 (configuration not stated) |  |  |  |  |  |  |  |  |  |  | 10.4
CCc1ncc2c(n1)CN(CC(=O)Nc1ccc(Cl)cn1)CC2 | -4.26 | -2.67 | 4.13 | 1.21 | 2.66 | 4.83 | 4.95 | 8.95 | 7.69 | -9.89 | 
O=C(c1ncccn1)N1C[C@H]2CCC[C@@]2(COCc2cccnc2)C1 | -6.88 | 3.9 | -0.0107 | -1.46 | -4.45 | 10.3 | 89.1 | -2.63 | -7.69 | -1.21 | 
CS(=O)(=O)CCC(=O)Nc1ccsc1 |  |  |  |  |  |  |  |  |  |  | -6.46
COCCN1CCCN(C(=O)NC(C)Cn2ccnc2)CC1 (configuration not stated) | 0.718 | 13 | 12.5 | 0.56 | -4.71 | -0.702 | 8.17 | 0 | 18.8 | -5.5 | 
Fc1ccc(C2(CNCC(F)F)CCOC2)cc1 (configuration not stated) |  |  |  |  |  |  |  |  |  |  | 3.05
CN(CC(=O)Nc1ccc(Br)cn1)C(=O)Cc1ccc(O)cc1 | -6.43 | -18.7 | 0.45 | 2.61 | -0.887 | 8.4 | 0.283 | 3.68 | -82 | -5.7 | 
CNC(=O)N1C[C@H]2C[C@H](C(=O)Nc3ccccc3)[C@@H](C1)O2 | -6.94 | -35.1 | 1.87 | 0.0974 | -3.24 | 11.7 | 1.26 | 4.74 | 10.3 | 13.9 | 
COc1cccc(OC)c1C(=O)N1CCN(c2ccccc2F)CC1 | 0.59 | 12 | 0.141 | -4.34 | -6.2 | 12.2 | 46.4 | 0 | -5 | -24.9 | 
COc1ccc(NC(=O)N2CCC(CSC)C2)cc1C (configuration not stated) |  |  |  |  |  |  |  |  |  |  | -6.6
Cc1cccc(-c2noc(CN3CCCC3Cn3cccn3)n2)c1 (configuration not stated) | -4.47 | -13.3 | 4.15 | 2.81 | -0.887 | 9.07 | 35.3 | 1.58 | 2.56 | -6.03 | 
CCCc1nnc(N2CCC(N3CCCC3)CC2)o1 |  |  |  |  |  |  |  |  |  |  | -4.2
Cc1noc(C)c1CC(=O)N1CCCC(n2ccnc2C)C1 (configuration not stated) |  |  |  |  |  |  |  |  |  |  | -4.43
Cc1ccnc(C2COCCN2C)n1 (configuration not stated) |  |  |  |  |  |  |  |  |  |  | 26
Cc1cc(CC(=O)NC2CCCN(c3ccccc3Cl)C2=O)n[nH]1 (configuration not stated) |  |  |  |  |  |  |  |  |  |  | 4.62
Cc1cc(C)nc(N2CC[C@H](Oc3ccccc3F)[C@@H](O)CC2)n1 |  |  |  |  |  |  |  |  |  |  | 21.5

Source: ChEMBL document CHEMBL3988442, “University of Dundee, Small-Polar-MMV Screening Library” (2021)
